Rows were chosen to be rich in hits. Some 3.9% of all compounds tested hit in one or more screens of this group.
FBA Mtb inh: Mtb FBA enzyme inhibitors, primary screen, biochemical, fluorescence, strain H37Rv; purified M. tuberculosis FBA, fluorescence read-out; inhibition, % at 1 µM; actives 2.3% (n = 360,000); AID 588726, 2011;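 also: 0% = vehicle and 100% = reference inhibitor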
Target sequence (P9WQA3 whole entry, looked up): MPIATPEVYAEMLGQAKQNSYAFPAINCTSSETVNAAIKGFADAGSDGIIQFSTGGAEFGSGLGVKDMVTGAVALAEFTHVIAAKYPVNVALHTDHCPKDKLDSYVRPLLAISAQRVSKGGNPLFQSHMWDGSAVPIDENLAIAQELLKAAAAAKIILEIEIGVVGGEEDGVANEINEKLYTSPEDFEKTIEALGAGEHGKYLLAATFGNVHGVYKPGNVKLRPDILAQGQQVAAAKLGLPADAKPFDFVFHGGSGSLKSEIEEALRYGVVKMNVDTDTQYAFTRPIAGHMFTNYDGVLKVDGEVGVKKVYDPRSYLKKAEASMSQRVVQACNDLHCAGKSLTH
PrPC TRFRET: inhibitors of human cell surface prion protein PrPC, primary screen, cell-based, TR-FRET; Major prion protein (Homo sapiens), P04156; TR-FRET read-out; inhibition, % at 13.8 µM; actives 0.43% (n = 370,000); AID 720596, 2013; in the data active = inhibition above about 24%; also: 0% = median of the test wells and 100% = reference compound wells
GDH-TPI counter-1: GDH-TPI coupling enzyme inhibitors, primary screen, artefact control for M. tuberculosis FBA inhibitor project, biochemical, absorbance, full deck; GDH-TPI coupled enzyme counterscreen, NADH absorbance; inhibition, % at 4.8 µM; actives 1.2% (n = 360,000); AID 588335, 2011; in the data active = inhibition above about 30%;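 also: 0% = DMSO wells and 100% = wells lacking the enzyme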
3CLpro inhibitor: SARS-CoV 3CLpro protease inhibitors, primary screen, biochemical, quenched FRET; Replicase polyprotein 1ab (Severe acute respiratory syndrome coronavirus), P0C6X7; recombinant SARS-CoV 3CLpro, quenched FRET peptide cleavage; AID 1706, 2009; inhibition, % at 6 µM; actives 0.14% (n = 290,000); in the data active = inhibition above about 12%
BH1578 lux ind: inducers of Vibrio cholerae quorum light production without autoinducers, primary screen, BH1578 luxS cqsA deficient, single point. V. cholerae BH1578 lux reporter, luminescence, 6 h. activation, % at 18.7 µM. actives 0.16% (n = 350,000). AID 588436, 2011; in the data active = activation mostly above about 9.7%, no sharp cut-off
Mtb FBA confirm: M. tuberculosis aldolase blockers, biochemical, fluorescence, strain H37Rv, confirmation; shares compounds with FBA Mtb inh; purified M. tuberculosis FBA, fluorescence read-out; inhibition, % at 1 µM; actives 78% (n = 5,600);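 also: 0% = vehicle wells and 100% = reference inhibitor wells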
GDH-TPI counter-2: GDH-TPI coupling enzyme inhibitors, artefact control for M. tuberculosis FBA inhibitor project, biochemical, fluorescence, high throughput; inhibition, % at 1 µM; shares compounds with FBA Mtb inh; actives 81% (n = 5,600); GDH-TPI coupled enzyme counterscreen; AID 652141, 2013; in the data active = inhibition above about 10%
* = called active by the depositor; i = inactive; . = no result shown; + = active, no number. Rule as the data show it, unless noted: active = inhibition above about 27%; inactive = the rest.

SMILES	FBA Mtb inh	PrPC TRFRET	GDH-TPI counter-1	3CLpro inhibitor	BH1578 lux ind	Mtb FBA confirm	GDH-TPI counter-2
Clc1ccc2nc(-c3ccc(Cl)nc3)[nH]c2c1	36*	3	14	0	-10	107*	82*
COc1ccc2c(C)cc(=O)oc2c1	55*	6	18	.	0	91*	61*
Cc1c(C)c2ccc(OCC(=O)NCc3ccccn3)cc2oc1=O	81*	0	2	0	0	+	+
Cc1ccccc1S(=O)(=O)NC(=O)C1(C)CCN1C(=O)C1(c2ccccc2)CC1 (centres undefined)	-4	-1	7	.	0	.	.
COc1cc(NC(=O)COc2cc(C)cc3oc(=O)c(C)c(C)c23)cc(OC)c1OC	1	-5	5	-6	-1	.	.
COc1cc(C(=O)NCCCNc2nc3cc(C)cc(C)c3cc2C#N)cc(OC)c1OC	32*	-6	14	-6	0	85*	55*
CN(C)c1ccc(-c2ccnc3c2CC(C)(C(=O)NCCC(F)(F)F)O3)cc1 (centres undefined)	36*	0	24	.	i	97*	64*
Cc1ccc(-c2csc3nc[nH]c(=S)c23)cc1	1	-3	15	2	0	.	.
COc1ccc(CCNc2ncnc3c2[nH]c2cc(OC)c(OC)cc23)cc1OC	68*	10	23	0	4	112*	101*
CCCCN=C(N)NC(=O)c1ccccc1	.	-3	.	.	.	.	.
COC(CNC(=O)c1ccc2c(c1)ncn2C1CCCCCC1)OC	-1	2	-9	4	-1	.	.
O=C(NC1CCCCC1)N(CCN1CCOCC1)Cc1cc2cc3c(cc2[nH]c1=O)OCCO3	31*	-4	18	-9	i	98*	79*
CC(O)Cn1nc([N+](=O)[O-])nc1N (centres undefined)	31*	-2	0	-3	0	180*	153*
CC(OC(=O)c1cccnc1Cl)C(=O)Nc1ccc2c(c1)OCCO2 (centres undefined)	35*	9	-1	0	i	161*	130*
CN(C)c1ccc(C=NN2CCCCCC2)cc1	-7	10	25	.	i	.	.
Cc1ccc(NS(=O)(=O)c2ccc(C)c(C(=O)NCC(c3ccccc3)N(C)C)c2)cc1 (centres undefined)	-2	-5	1	.	i	.	.
CCCCN(CCCC)c1nc(OC)nc(-n2nnc(C(C)=O)c2C)n1	-2	-5	-12	-4	0	.	.
O=S(=O)(c1ccc(S(=O)(=O)N2CCC(O)CC2)cc1)N1CCCC1	1	10	-8	-1	0	.	.
C/C=C(/C)C(=O)O[C@H]1[C@@H](O)c2c(ccc3ccc(=O)oc23)OC1(C)C	34*	-3	20	-4	i	93*	79*
O=S(=O)(c1ccc(F)cc1)c1nc(-c2ccco2)oc1NCCCn1ccnc1	2	-5	10	.	-1	.	.
O=c1nc2ccccn2c2ccc(S(=O)(=O)N3CCCCC3)cc12	99*	-3	11	1	0	111*	85*
COc1ccc2ccccc2c1/C=N/NC(=O)CC1(C)OCCCO1	-1	2	10	1	i	.	.
COc1ccc(-c2cc3nc4c(c(N5CCC6(CC5)OCCO6)n3n2)CCC4)cc1	-2	2	0	0	i	.	.
Fc1ccc(-c2cc(C(F)(F)F)n3ncnc3n2)cc1	85*	2	10	3	-1	130*	129*
CCCOc1ccc(-c2nc(C#N)c(NCCCn3ccnc3)o2)cc1	105*	-8	15	-1	i	105*	81*
O=C1NC[C@@H](CCCCN2C[C@H](Cc3ccc(O)cc3)N(CCC3CCCCC3)C(=O)C2=O)N(CC2CCCCC2)C1=O	.	5	.	.	.	.	.

Compound activity (PubChem)
